# RAM inhibit – blocks the yeast RAM network; S. cerevisiae dse1pr::URA3 reporter, 5-FOA growth OD615, 2 d; analog-sensitive cbk1-as2 kinase mutant strain; inhibition, % at 50 µM; hit rate 1.8% among 190,000; AID 868;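 active = inhibition above a set limit, 3 SD over mean compound inhibition, cut at about 8.4% in these data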;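 also: 0% = DMSO-only wells with no growth and 100% = 10 µM 1-NA-PP1 full growth; inhibition rescues growth on 5-FOA so higher OD means more RAM inhibition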
# S1P4 agonist – activates the human S1P4 receptor; hit rate 0.35% among 220,000; S1P4-expressing cell line, agonist reporter assay; O95977; activation, % at 4.98 µM; in the data active = activation above about 11%;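 also: 0% = DMSO vehicle and 100% = reference agonist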
# S1P3 antag – blocks the human S1P3 receptor; hit rate 0.27% among 170,000; inhibition, % at 4.98 µM; Q99500; CHO S1P3 NFAT-BLA reporter, FRET fluorescence, antagonist mode; AID 485;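 active = inhibition above the plate cutoff, the mean inhibition of test wells on that plate plus 3 SD, cut at about 28% in these data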;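 also: cells challenged with S1P at its EC80 of 0.8 µM; blue over green emission ratio from cleaved BLA substrate after 4 h stimulation; 0% = S1P-stimulated wells and 100% = unstimulated DMSO-only wells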
# S1P4 antag – blocks the human S1P4 receptor; O95977; S1P4-expressing cells, antagonist mode, reporter read-out; inhibition, % at 4.98 µM; hit rate 0.26% among 220,000; in the data active = inhibition above about 29%;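 also: 0% = wells stimulated with agonist and 100% = vehicle wells without agonist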
# ROMK mod – modulators of human ROMK potassium channel | B-score at 10 µM | AID 1918 | Tet-inducible ROMK, thallium flux fluorescence; actives lie on both sides | hit rate 2% among 130,000 | P48048;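 active = signal ratio slope over the read window, or its plate-corrected B-score, at least 3 SD from the plate mean, either direction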;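 also: B-score of the F/F0 ratio slope over 7 to 12 s after thallium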
# Target sequence (P48048 whole entry, looked up): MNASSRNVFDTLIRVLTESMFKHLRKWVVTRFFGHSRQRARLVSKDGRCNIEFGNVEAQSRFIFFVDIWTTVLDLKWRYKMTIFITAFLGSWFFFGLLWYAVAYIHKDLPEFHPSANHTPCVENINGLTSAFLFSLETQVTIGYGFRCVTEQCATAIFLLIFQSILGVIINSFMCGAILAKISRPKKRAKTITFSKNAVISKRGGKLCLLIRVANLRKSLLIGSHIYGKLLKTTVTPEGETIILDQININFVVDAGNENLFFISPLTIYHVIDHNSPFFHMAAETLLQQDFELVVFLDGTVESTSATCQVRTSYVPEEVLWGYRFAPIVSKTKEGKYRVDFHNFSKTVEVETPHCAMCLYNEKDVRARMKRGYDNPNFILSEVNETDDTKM
# KCC2 mod – modulates chloride dependent transport by human KCC2; Q9H2X9; KCC2 cells, thallium flux FluoZin-2 fluorescence; B-score of Tl+ flux slope (higher = more flux/activation; lower = inhibition) at 10 µM; hit rate 2.2% among 190,000; AID 1456;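 active = thallium flux slope and its plate-corrected score both differing from the plate sample mean at a set confidence after two filtering rounds, in either direction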;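 also: slope of fluorescence scaled to starting intensity during 10 to 20 s after thallium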
# Active calls of the source: *; . = no result shown. Shown are actives, neighbours in structure and some others; about 5.1% of the full set was active somewhere.
SMILES,RAM inhibit,S1P4 agonist,S1P3 antag,S1P4 antag,ROMK mod,KCC2 mod
Cc1cc(CN2CCCC(CNC(=O)c3ccc(F)cc3)C2)cc(C)c1O (centres undefined),2,1,6,7,-0.65,-0.12
O=C(NNC(=O)c1ccccc1Cl)c1cc2cc(OC(F)(F)F)ccc2[nH]1,.,-1,-11,-3,.,-0.22
Cc1ccc(S(=O)(=O)N(C)C)cc1NC(=O)COC(=O)c1ccc2c(c1)NC(=O)CS2,.,1,-14,0,.,-1.3
CCOc1ccc(/C=N/NC(=O)c2c(-c3ccccc3)noc2C)cc1,11*,2,2,-14,-0.38,-0.56
COc1cccc(NC(=O)CSc2nnc(-c3cccc(OC(C)C)c3)n2N)c1,11*,0,11,5,-0.59,-0.45
Cc1ccccc1OCC(=O)Nc1ccccc1-c1ccccc1NC(=O)COc1ccccc1C,9.4*,1,-7,-8,-1.2,-0.55
O=C(/C=C/c1ccccc1)C1C(=O)c2ccccc2C1=O,4,0,-8,-1,.,36*
CNCc1ccccc1Sc1ccc(OC)c(OC)c1,0,0,.,15,-1.4,-0.84
CCCSc1nc(C)c(-c2csc(C(C#N)=C3CCCC3)n2)cc1C#N,8.9*,-2,-7,2,.,0.54
Cc1oc(-c2cccs2)nc1CN1CCN(CC(C)C)C(CCO)C1 (centres undefined),0,1,8,10,0.014,0.15
CC(CCCCC(=O)Nc1ccc(C(F)(F)F)cc1)NCCc1cnc[nH]1 (centres undefined),.,2,5,4,.,0.71
COC(=O)c1cc(NC(=O)CN(c2cccc(OC)c2)S(=O)(=O)c2ccccc2)ccc1Cl,8.9*,0,6,-3,.,-1.3
COc1ccc(NS(=O)(=O)c2cc(NC(=O)c3ccco3)ccc2N2CCCC2)cc1,0,0,-8,-2,.,-0.17
CN(C(=S)NC(=O)c1ccccc1Br)C1CCCCC1,3,-2,.,-10,.,31*
COc1cc(OC)cc(-c2nnc(SCC(=O)Nc3cccc(C(=O)O)c3)s2)c1,2,1,-10,-19,0.14,-0.2
Cn1c(O)c(N=NC(=O)c2cccc(S(=O)(=O)N3CCCCC3)c2)c2ccccc21,8.9*,2,8,-2,.,-1.7
CC(/C=N/n1c(-c2cc(C)[nH]n2)n[nH]c1=S)=C\c1ccco1,.,2,-30,-21,.,-0.68
O=c1[nH]c(=O)n(Cc2ccccc2)c2nc(-c3ccco3)cc(C(F)(F)F)c12,6,1,-10,-11,0.24,-0.68
O=c1c2c3c(sc2[nH]c(=S)n1Cc1ccco1)CCC3,.,1,-7,5,-5.5*,78*
CCC(=O)Nc1ccnc(-c2cccnc2)n1,-1,-2,.,-17,.,2.1
COc1ccc(NS(=O)(=O)c2ccc(C)c(NC(=O)c3ccc(C)c(S(=O)(=O)N4CCOCC4)c3)c2)cc1,6,1,-15,-3,-0.58,-0.43
Cc1cccc(CSc2ncnc3c2cnn3Cc2ccccc2)c1,0,2,.,12,-0.34,-0.24
O=C(COC(=O)Cc1ccc(Cl)cc1Cl)Nc1ccccc1OC(F)F,8,0,-1,-18,.,0.09
COc1ccc(-c2cc(C(=O)Nc3ccccc3SC)no2)cc1OC,8.7*,1,-48,1,0.4,0.11
O=C(NC(=S)Nc1nc2c(s1)CCCC2)c1ccc(C(=O)c2ccccc2)cc1,4,-1,10,-21,.,23*
SMILES,RAM inhibit,S1P4 agonist,S1P3 antag,S1P4 antag,ROMK mod,KCC2 mod
COc1ccc(C(C)(C)C)cc1NC(=O)Nc1ccc2c(c1)OCO2,4,-2,59*,1,-0.15,0.25
CCOc1ccc(NC(=O)CSCc2cnn(-c3ccccc3)c2-n2cccc2)cc1,10*,-1,.,-19,-0.94,0.33
CC(=O)c1ccc(-c2cc([C@H]3[C@H]4C=CC[C@@H](C)[C@@H]4C(=O)N3Cc3ccccc3)ccc2F)cc1,.,.,.,.,.,-0.88
O=C1C=CC(=O)N1CCCCCCN1C(=O)C=CC1=O,-1,0,5,79*,.,-1
Fc1ccc(C2=NN(c3ccccc3)C(c3ccco3)C2)cc1 (centres undefined),3,1,-1,-8,-0.3,-0.08
COc1cc(NC(=O)c2cccc(Cl)c2)ccc1NC(=O)c1cccs1,9.3*,1,-5,-13,-0.026,-0.17
CC(=O)c1c(C)[nH]c(C(=O)CN2C(=O)NC(C)(c3ccc(C)cc3)C2=O)c1C (centres undefined),0,0,6,-4,0.52,0.93
CCNS(=O)(=O)c1ccc(C)c(-n2cnnn2)c1C,1,1,.,-5,-0.13,0.38
Cc1ccc(SCc2ccc(C(=O)Nc3ccccc3C(=O)NC(C)C)cc2)cc1,9.1*,2,-8,-17,.,-0.059
COc1ccc(C(=O)n2c(C)c(CCO)c(=O)n2C)cc1,0,0,0,9,0.4,-0.85
N#CC1(NC(=O)CN2CCc3ccccc3C2)CCCC1,2,1,5,-10,1.1,-0.37
COc1cc2c(cc1NC(=S)Nc1cccc(C(F)(F)F)c1)oc1ccccc12,1,1,.,5,.,0.75
Cc1occc1C(=O)NC(C)CCc1ccccc1 (centres undefined),0,1,-8,1,0.8,-0.52
O=C(O)C(Cc1ccccc1)N1C(=O)/C(=C/c2cccc3ccccc23)SC1=S (centres undefined),6,0,.,6,.,-7.2*
CC(C)CC(COCc1ccc(Cl)cc1)N1CCN(C(=O)c2ccc(Cl)cc2Cl)CCC1=O (centres undefined),9.4*,-1,-5,19,-2.1,-1.3
O=C(NC(=S)Nc1ccc(S(=O)(=O)N2CCCCC2)cc1)c1ccccc1,3,0,.,14,2.8*,0.66
Cc1nnc2n(CCc3ccccc3)c(=O)c3c4c(sc3n12)CCCC4,.,-1,-8,-2,0.71,0.37
COc1ccc2nc(N/C(=N/S(=O)(=O)c3cccs3)c3ccccc3Cl)sc2c1,3,2,-3,-16,0.34,1.7
Cc1ccc(-n2c(C)cc(C3=NNC(=NC4CC4)SC3)c2C)cc1C,1,0,-7,-13,.,1.7
COc1cc(/C=c2\s/c(=C\C(=O)C(C)(C)C)[nH]c2=O)cc(OC)c1OC,8.8*,-1,16,-28,-0.94,1.9
CC(C)C(=O)NC(=S)N(Cc1ccccc1)Cc1ccccc1,1,-1,-16,-3,0.17,42*
S=C(NCCCn1ccnc1)Nc1cccc(Cl)c1,2,-1,-5,-1,-0.041,0.0081
Cc1ccc(NC(=O)C(=O)NNC(=O)c2cccs2)cc1,1,3,-3,-16,2.9*,43*
Cc1nn(CC(=O)N2c3ccccc3NC(=O)C2(C)C)c(C)c1[N+](=O)[O-],3,0,1,-1,-0.091,-0.15
Cc1cc(C)c(NC(=O)C2CCCN2CCOC(=O)c2ccccc2)c(C)c1 (centres undefined),2,5,2,-6,.,-0.94
Clc1ccc(-c2nc(/C=N/N3CCOCC3)c3ccccn23)cc1,0,0,4,-3,-2.4,0.031
COc1ccc(NC(=O)C(=O)NNC(=O)c2cccs2)c(OC)c1,2,-3,.,-16,0.65,11*
Cc1cc(=O)oc2cc(NC(=O)c3cc([N+](=O)[O-])ccc3N3CCOCC3)ccc12,3,2,0,-22,-0.59,0.075
